MITF primary = blocks human microphthalmia-associated transcription factor. O75030. AlphaScreen MITF homodimerization, bead proximity signal. inhibition, % at 2.6 µM. actives 0.91% (n = 650,000); in the data active = inhibition above about 50%;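 also: 0% = vehicle wells with protein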
GPR151 activ = activates the human receptor GPR151. Q8TDV0. PathHunter beta-arrestin GPR151 cells, luminescence. activation, % at 11.2 µM. actives 1% (n = 650,000). AID 1508602; in the data active = activation above about 4.9%;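 also: 0% = median of compound wells and 100% = cells with positive control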
FBW7 activator = human FBW7 E3 ligase activation, primary screen; Q969H0; AlphaScreen FBW7–phospho-cyclin E peptide binding, activator screen; actives 0.13% (n = 650,000); normalized activity (activation), % at 26.1 µM; in the data active = normalized activity above about 1.9%;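 also: purified mutant Fbw7 with reduced substrate affinity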
Target sequence (Q969H0 whole entry, looked up): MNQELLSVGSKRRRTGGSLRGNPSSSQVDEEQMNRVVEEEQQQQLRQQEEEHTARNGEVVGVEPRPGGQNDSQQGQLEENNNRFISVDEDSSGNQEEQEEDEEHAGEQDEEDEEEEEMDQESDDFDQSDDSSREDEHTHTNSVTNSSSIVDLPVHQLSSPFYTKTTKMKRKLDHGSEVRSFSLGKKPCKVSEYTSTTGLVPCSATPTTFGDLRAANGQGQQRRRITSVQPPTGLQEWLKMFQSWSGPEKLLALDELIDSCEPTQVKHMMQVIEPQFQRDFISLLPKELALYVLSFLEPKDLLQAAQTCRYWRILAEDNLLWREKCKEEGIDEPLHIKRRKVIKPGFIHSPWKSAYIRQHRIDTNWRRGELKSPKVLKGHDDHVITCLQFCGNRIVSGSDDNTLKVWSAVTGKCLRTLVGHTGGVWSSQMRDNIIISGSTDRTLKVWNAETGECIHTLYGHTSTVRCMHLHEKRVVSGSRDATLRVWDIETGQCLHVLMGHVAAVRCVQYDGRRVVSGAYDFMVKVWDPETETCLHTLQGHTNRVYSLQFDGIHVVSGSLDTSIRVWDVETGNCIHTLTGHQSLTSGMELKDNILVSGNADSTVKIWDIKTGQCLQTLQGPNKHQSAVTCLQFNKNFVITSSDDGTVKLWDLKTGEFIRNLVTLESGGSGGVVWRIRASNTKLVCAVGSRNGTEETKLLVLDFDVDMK
TEAD-YAP inh = TEAD-YAP interaction inhibition. HEK-TIYL cells, TEAD-Gal4/YAP UAS-luciferase luminescence. inhibition, % at 9.12 µM. actives 1.4% (n = 640,000). AID 1259422; in the data active = inhibition above about 32%;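 also: 0% = median of test compound wells and 100% = reference inhibitor wells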
GPR151 confirm = confirmation of human GPR151 activators. GPR151 PathHunter beta-arrestin cells, luminescence, 90 min; % of EA-reagent control over plate median. activation, % at 11.2 µM. shares compounds with GPR151 activ. 6,700 tested, under 10 active. AID 1508609;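 active = mean percent activation across replicates above the confirmation screen cutoff of 4.91%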
GPR119 ag = activates human GPR119 in a GPR151 counter-screen | shares compounds with GPR151 activ | GPR119 PathHunter beta-arrestin cells, luminescence, 90 min; 0 = compound-well median, 100 = enzyme-acceptor control | activation, % at 11.2 µM | actives 0.3% (n = 6,700);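 active = mean percent activation in the counterscreen above 29.09%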;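 also: counterscreen on off-target GPR119 to flag nonselective hits from the GPR151 activator screen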
Numbers without * were called inactive; x = no result given; ! = not active in a repeat. Compounds with a hit are over-represented: about 3.4% of the library has one in this group of screens.

SMILES	MITF primary	GPR151 activ	FBW7 activator	TEAD-YAP inh	GPR151 confirm	GPR119 ag
O=C(Nc1cccc2nsnc12)c1ccc([N+](=O)[O-])cc1	17	0	0	-7	x	x
OCCN1CCN(C2CCN(Cc3cccc4ccccc34)CC2)CC1	9	7.6*	0	4	1	10
CC1=CC(C)(C)Nc2ccc(OC(=O)c3ccc([N+](=O)[O-])cc3)cc21	23	2	-1	0	x	x
Oc1ccc2ncccc2c1C(Nc1ccccn1)c1ccco1 (stereo unspecified)	8	31*	0	6	2	14
Cc1cnc(C)c(NC2CCCCNC2=O)n1 (stereo unspecified)	6	8.0*	0	11	2	0
COc1cc(N(C)C)c([N+](=O)[O-])cc1C(=O)NCCN1CCN(c2ccccc2)CC1	8	5.8*	1	3	1	-1
CN1CCCc2cc(CN3CCC4(CC3)CC4C(=O)NCc3cccs3)ccc21 (stereo unspecified)	6	0	0	-1	x	x
COc1ccc(CCNC(=O)c2cccc(N3CCCC3CO)n2)cc1 (stereo unspecified)	3	8.7*	0	46*	0	-7
O=Cc1cc(Cl)ccc1OCC(=O)Nc1ccc(F)cc1	8	11*	0	-57	-1	3
CCOc1ccccc1NC(=O)C(C)N(c1ccc(C)cc1)S(C)(=O)=O (stereo unspecified)	4	2	0	9	x	x
Cc1ccc(/C=C/C(=O)Nc2cc(C(F)(F)F)ccc2Cl)cc1	19	2	1	-5	x	x
Cc1ccc(N/C=C/C(=O)c2cccs2)cc1C	7	9.6*	1	-24	-2	-20
Cc1ccc(CNC(=O)Cc2ccc(Cl)cc2)cc1	1	8.4*	0	-12	0	-2
Cn1c(=O)c2c(nc3n(CCc4ccccc4)c(-c4ccc(Br)cc4)cn23)n(C)c1=O	16	5.6*	0	18	0	1
COC(=O)c1ccc(/C=C(/C#N)C(=O)Nc2cccc([N+](=O)[O-])c2)cc1	13	0	0	0	x	x
COC(=O)c1sccc1NC(=S)Nc1ccc(F)cc1	-5	0	0	-4	x	x
Cc1sc2nc(C3CCCN(C(=O)c4ccco4)C3)[nH]c(=O)c2c1C (stereo unspecified)	12	-1	0	-31	x	x
C=CCn1c(C)cc(C(=O)COc2ccc(C)nc2[N+](=O)[O-])c1C	-6	2	0	30	x	x
O=C(c1nc2sccn2c1CNCCc1cccnc1)N1CCCC1	0	12*	0	7	0	7
CC(C)Nc1ncnc2c1c(-c1ccccc1)cn2-c1cccc(Cl)c1	-11	-2	0	-37	x	x
O=C(NCc1ccccc1Cl)c1c(O)c2ccccc2[nH]c1=O	4	5.0*	0	2	1	-1
CCc1ccc(N(CC(=O)N2CCC(C(N)=O)CC2)S(C)(=O)=O)cc1	7	0	0	4	x	x
CC1(C2CCN(C(=O)c3ccc4nccnc4c3)CC2)NC(=O)N(Cc2ccsc2)C1=O (stereo unspecified)	12	0	0	-5	x	x
CC(CC(=O)Nc1nc2ccc([N+](=O)[O-])cc2s1)c1ccccc1 (stereo unspecified)	18	6.5*	0	16	1	9
CC(C(O)c1ccc(O)cc1)N1CCC(Cc2ccccc2)CC1 (stereo unspecified)	26	10*!	0	-3	2	10
SMILES	MITF primary	GPR151 activ	FBW7 activator	TEAD-YAP inh	GPR151 confirm	GPR119 ag
CN1CCN(Cc2c(O)ccc3c(=O)c(Oc4ccc(-c5ccccc5)cc4)c(C(F)(F)F)oc23)CC1	13	-1	0	-3	x	x
CCC(C)C(NC(=O)C(C)NC(=O)C(N)CC(=O)OCc1ccccc1)C(=O)NC(Cc1ccccc1)C(=O)OC (stereo unspecified)	3	-1	0	-1	x	x
O=C(COc1ccc(Cl)cc1)NCC(c1ccco1)N1CCOCC1 (stereo unspecified)	0	6.2*	0	13	2	3
Clc1ccc(CN2CCc3nc(-c4ccccn4)nc(N4CCOCC4)c3C2)s1	16	5.1*	-1	-1	1	10
Cc1cccn2c(=O)c(/C=C(\C#N)C(=O)N3CCCCC3)c(Oc3ccc(F)cc3)nc12	-16	5.7*	0	11	0	-11
CCOc1cc(/C=C2\C(=O)NC(=O)N(c3cc(C)ccc3C)C2=O)ccc1O	-9	8.9*	-1	18	0	12
CSc1ccccc1C(=O)Nc1nc(-c2ccccn2)cs1	28	-1	-2	14	x	x
O=[N+]([O-])c1cc([N+](=O)[O-])c2nonc2c1Nc1cccc(C(F)(F)F)c1	18	7.1*	1	6	1	-10
C/C(=C\c1ccccc1)CN1CCC(C(=O)N2CCCC2)CC1	37	2	0	12	x	x
O=C1CC(N2CCN(c3ccc(F)cc3)CC2)C(=O)N1 (stereo unspecified)	0	-1	0	-1	x	x
c1ccc(Nc2nc(Nc3ccc(N4CCOCC4)cc3)c3[nH]cnc3n2)nc1	5	-1	0	10	x	x
CNC(=O)CN(c1cccc(C(C)=O)c1)S(C)(=O)=O	-5	2	0	-9	x	x
Cc1cccc(C)c1NC(=O)c1cc2ccccc2oc1=O	4	6.0*	1	6	0	0
CC1=C(C(=O)Nc2ccccc2Cl)C(c2cccc(Br)c2)NC(=O)N1 (stereo unspecified)	1	2	0	-3	x	x
CC1(C)CC(=O)C2=C(C1)N(c1ccc(Br)cc1)C(N)=C(C#N)C2c1ccsc1 (stereo unspecified)	10	-1	0	-1	x	x
CCOC(=O)N1CCc2c(sc(NC(=O)CC)c2-c2nc3ccccc3s2)C1	19	-1	0	10	x	x
COc1ccc(N(CC(=O)Nc2ccccc2-c2ccccc2)S(C)(=O)=O)cc1	3	15*	0	-1	-1	-3
CC1CCCCN1CCNC(=O)C(=O)Nc1ccc2nc3n(c(=O)c2c1)CCCCC3 (stereo unspecified)	4	-1	0	4	x	x
CCOC(=O)C1=C(C)N=c2s/c(=C\c3ccccc3OC)c(=O)n2C1c1cccs1 (stereo unspecified)	-2	1	0	-2	x	x
CCn1c2ccccc2c2cc(CN3CCN(C(=O)c4c(OC)cccc4OC)CC3)ccc21	40	-1	0	-6	x	x
CCC(CO)Nc1ccc2ncc(-c3cccc(N(C)C)c3)n2n1 (stereo unspecified)	-18	6.4*	0	5	0	-4
COc1ccc(S(=O)(=O)Nc2cccnc2)cc1I	-5	5.1*	0	-4	0	-1
COc1cccc(CC(=O)NCC2COc3ccccc3O2)c1OC (stereo unspecified)	4	0	0	1	x	x
CCC(C(=O)NC(C)(C)C)N(Cc1ccco1)C(=O)CNS(=O)(=O)c1ccc(C)cc1 (stereo unspecified)	-1	1	0	4	x	x

Screening data (PubChem)
